Experimental data published in PubChem BioAssay.
Calls of active or inactive are those of the source.

Tests used:
[1] = test system: PRMT1 (protein arginine N-methyltransferase 1); assay: PRMT1 binders on small-molecule microarrays, primary screen, biochemical, small-molecule microarray, 635 nm fluorescence (AID 1088); details: small-molecule microarray binding, higher = more signal;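 note: binding of Prmt1 protein to compounds spotted on small-molecule microarray slides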
[2] = yeast growth modulation, basal conditions, primary screen, YJM789 clinical isolate, OD600, 24 h (AID 1089);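 note: growth of clinical yeast isolate S. cerevisiae YJM 789 seeded 1000 cells per well; test concentration not given here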; details: S. cerevisiae YJM789 growth, higher = more signal, called active from +8 up or from −8 down
[3] = fission yeast growth modulation, primary screen, strain 972, OD600, 24 h, no modulator (AID 1090);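 note: basal condition with compound alone and no growth modifier present; test concentration not given here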; details: S. pombe 972 growth, higher = more signal, called active from +8 up or from −8 down
[4] = S. cerevisiae growth modulation with rapamycin, primary screen, strain BY4716, OD600, 96 h (AID 1091); details: higher = more signal, called active from +8 up or from −8 down; note: test concentration not given here
[5] = biological target: Torsin-1A-interacting protein 2 (Homo sapiens) (UniProt Q8NFQ8); assay: LULL1 binders on small-molecule microarray, primary screen, cell lysate, human LULL1 lysate, 635/667 nm fluorescence (AID 1092); details: hLULL1 lysate binding, 635 nm fluorescence, higher = more signal;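 note: probe is lysate of COS7 cells overexpressing human LULL1; score merges per-feature 667 nm fluorescence with signal-to-noise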
Chain of Torsin-1A-interacting protein 2 (Homo sapiens) (Q8NFQ8 whole entry, looked up): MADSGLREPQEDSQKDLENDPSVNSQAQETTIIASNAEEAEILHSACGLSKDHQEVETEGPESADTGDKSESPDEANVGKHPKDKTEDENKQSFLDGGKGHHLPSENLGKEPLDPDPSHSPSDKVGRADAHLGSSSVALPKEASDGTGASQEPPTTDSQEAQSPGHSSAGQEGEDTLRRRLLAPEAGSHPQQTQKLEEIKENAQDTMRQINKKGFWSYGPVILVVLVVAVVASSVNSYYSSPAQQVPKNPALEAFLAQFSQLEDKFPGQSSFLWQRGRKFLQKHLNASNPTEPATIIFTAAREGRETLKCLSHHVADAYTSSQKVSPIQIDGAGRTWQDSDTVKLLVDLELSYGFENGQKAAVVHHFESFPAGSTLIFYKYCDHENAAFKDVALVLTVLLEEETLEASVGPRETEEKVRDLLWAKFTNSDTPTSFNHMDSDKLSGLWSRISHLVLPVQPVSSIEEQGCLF

[6] = E. coli growth modulation, two-sided OD650, primary screen, E. coli filamentation project, strain DRC41, 24 h (AID 1093); details: OD650, 24 h, higher = more signal, called active from +8 up or from −8 down;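 note: MC1000 strain lacking acrAB efflux and sulA so SOS filamentation is blocked; test concentration not given here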
[7] = small-molecule microarray binders of probe aLefty2, primary screen, biochemical, biotinylated probe, 635/667 nm fluorescence (AID 1094); details: higher = more signal;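 note: score merges spot fluorescence near 667 nm with spot signal-to-noise ratio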
[8] = test system: Noggin (protein binding on small-molecule microarray); assay: Noggin binders on small-molecule microarray, primary screen, biochemical, 635/667 nm fluorescence (AID 1095); details: 635 nm fluorescence, higher = more signal;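 note: score merges 667 nm feature fluorescence with signal to noise over triplicate slides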
[9] = biological target: Neurogenic locus notch homolog protein 3 (Homo sapiens) (UniProt Q9UM47); assay: NOTCH3 binders on small-molecule microarray, primary screen, biochemical, 635/667 nm fluorescence (AID 1096); details: NOTCH3 binding, 635 nm fluorescence, higher = more signal
Chain of Neurogenic locus notch homolog protein 3 (Homo sapiens) (Q9UM47 whole entry, looked up): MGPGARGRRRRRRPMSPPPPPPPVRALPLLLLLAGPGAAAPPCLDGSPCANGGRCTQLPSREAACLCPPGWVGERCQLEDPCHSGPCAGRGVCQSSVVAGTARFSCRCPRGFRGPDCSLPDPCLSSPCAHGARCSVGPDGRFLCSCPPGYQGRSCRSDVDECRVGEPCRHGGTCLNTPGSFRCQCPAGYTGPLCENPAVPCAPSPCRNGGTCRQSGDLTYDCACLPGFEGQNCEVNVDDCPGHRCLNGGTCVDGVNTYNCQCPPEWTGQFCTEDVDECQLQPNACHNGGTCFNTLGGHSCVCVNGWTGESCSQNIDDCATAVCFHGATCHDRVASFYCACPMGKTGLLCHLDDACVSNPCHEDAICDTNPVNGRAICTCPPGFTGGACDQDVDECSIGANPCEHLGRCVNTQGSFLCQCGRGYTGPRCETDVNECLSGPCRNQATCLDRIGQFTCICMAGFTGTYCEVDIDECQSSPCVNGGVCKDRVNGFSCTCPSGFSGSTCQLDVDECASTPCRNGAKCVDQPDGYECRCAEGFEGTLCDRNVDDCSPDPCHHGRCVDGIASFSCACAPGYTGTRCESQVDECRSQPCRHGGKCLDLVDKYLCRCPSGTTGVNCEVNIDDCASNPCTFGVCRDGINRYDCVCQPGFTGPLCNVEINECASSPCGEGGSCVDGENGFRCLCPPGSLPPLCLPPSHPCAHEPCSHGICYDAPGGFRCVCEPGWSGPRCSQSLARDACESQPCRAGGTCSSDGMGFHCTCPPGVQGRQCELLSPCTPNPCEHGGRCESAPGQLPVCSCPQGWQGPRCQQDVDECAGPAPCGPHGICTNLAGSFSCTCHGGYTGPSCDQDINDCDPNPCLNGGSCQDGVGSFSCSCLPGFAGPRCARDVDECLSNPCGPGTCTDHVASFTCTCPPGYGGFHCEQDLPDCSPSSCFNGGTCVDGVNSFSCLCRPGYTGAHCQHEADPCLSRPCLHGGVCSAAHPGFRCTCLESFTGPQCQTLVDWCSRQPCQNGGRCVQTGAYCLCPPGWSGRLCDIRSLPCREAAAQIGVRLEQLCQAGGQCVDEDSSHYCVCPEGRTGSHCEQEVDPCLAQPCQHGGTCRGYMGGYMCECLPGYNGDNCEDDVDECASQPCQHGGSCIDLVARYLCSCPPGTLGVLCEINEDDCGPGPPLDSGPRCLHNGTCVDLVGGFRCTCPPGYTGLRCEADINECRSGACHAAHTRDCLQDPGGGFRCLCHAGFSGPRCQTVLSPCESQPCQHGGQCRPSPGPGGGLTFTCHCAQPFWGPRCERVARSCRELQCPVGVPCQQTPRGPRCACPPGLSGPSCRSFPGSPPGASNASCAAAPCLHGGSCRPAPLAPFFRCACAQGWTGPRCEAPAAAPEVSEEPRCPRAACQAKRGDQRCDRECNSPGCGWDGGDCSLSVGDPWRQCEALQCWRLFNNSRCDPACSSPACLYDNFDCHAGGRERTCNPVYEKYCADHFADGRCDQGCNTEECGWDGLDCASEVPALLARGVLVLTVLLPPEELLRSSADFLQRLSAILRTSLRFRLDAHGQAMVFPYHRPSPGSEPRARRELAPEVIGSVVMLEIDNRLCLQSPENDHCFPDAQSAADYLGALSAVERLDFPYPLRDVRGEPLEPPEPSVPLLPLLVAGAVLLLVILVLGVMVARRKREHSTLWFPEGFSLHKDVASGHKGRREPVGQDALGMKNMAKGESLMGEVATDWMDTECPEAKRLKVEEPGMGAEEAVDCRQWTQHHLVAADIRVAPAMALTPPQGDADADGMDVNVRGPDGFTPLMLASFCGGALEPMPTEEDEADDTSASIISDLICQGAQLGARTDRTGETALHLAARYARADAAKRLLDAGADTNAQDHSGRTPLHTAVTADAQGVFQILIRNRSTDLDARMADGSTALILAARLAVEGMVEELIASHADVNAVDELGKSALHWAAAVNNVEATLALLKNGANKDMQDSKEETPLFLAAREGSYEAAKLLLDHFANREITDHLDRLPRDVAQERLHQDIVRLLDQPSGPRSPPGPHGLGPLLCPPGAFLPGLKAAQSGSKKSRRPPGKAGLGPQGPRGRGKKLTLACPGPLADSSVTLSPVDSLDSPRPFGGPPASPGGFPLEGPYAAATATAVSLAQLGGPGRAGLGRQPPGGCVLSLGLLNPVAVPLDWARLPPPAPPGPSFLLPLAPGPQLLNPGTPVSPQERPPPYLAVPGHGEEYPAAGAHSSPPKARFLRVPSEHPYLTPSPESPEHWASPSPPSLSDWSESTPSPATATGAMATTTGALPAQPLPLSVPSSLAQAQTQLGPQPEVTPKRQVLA

[10] = small-molecule microarray binders of probe aEGFR, primary screen, biochemical, biotinylated probe, 635/667 nm fluorescence (AID 1097); details: higher = more signal;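 note: probe is a biotinylated anti-EGFR antibody binding compounds printed on slides; score combines fluorescence near 667 nm and signal to noise of each spot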
[11] = test system: Plasmodium falciparum Sir2 (PF13_0152, Sir2A); assay: pfSir2 binders on small-molecule microarrays, primary screen, biochemical, small-molecule microarray, 635 nm fluorescence (AID 1098); details: small-molecule microarray binding, fluorescence 635 nm; higher = more signal;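 note: score merges spot fluorescence intensity with its signal-to-noise ratio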
[12] = small-molecule microarray binders of probe aDKK1, primary screen, biochemical, biotinylated probe, 635/667 nm fluorescence (AID 1099); details: higher = more signal;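 note: score merges 667nm spot fluorescence with signal to noise across triplicate slides; reference of the scale not given here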
[13] = small-molecule microarray binders of probe aCHRDL2, primary screen, biochemical, biotinylated probe, 635/667 nm fluorescence (AID 1100); details: higher = more signal
[14] = splicing luciferase reporter signal modulators, primary screen, spliceosome inhibition project, cell-based, HEK293, splice +/- reporter (AID 1101); details: luminescence, 24 h, higher = more signal, called active from +8 up or from −8 down;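 note: HEK293 cells carrying a splicing-competent luciferase reporter gene; test concentration not given here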
[15] = biological target: Fibroblast growth factor 10 (Homo sapiens) (UniProt O15520); assay: FGF10 binders on small-molecule microarrays, primary screen, biochemical, small-molecule microarray, 635 nm fluorescence (AID 1102); details: FGF10 binding, fluorescence 635 nm, higher = more signal
Chain of Fibroblast growth factor 10 (Homo sapiens) (O15520 whole entry, looked up): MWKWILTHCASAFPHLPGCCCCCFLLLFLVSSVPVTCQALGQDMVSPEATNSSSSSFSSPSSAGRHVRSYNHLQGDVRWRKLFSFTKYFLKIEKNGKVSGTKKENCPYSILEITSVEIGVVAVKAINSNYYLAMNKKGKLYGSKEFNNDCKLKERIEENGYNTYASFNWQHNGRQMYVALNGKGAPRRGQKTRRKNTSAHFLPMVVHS

[16] = test system: glycogen synthase kinase-3 (GSK3A per assay name; protocol says GSK3B); assay: GSK3 binders on small-molecule microarrays, primary screen, biochemical, small-molecule microarray, 635 nm fluorescence, GSK3A (AID 1103); details: small-molecule microarray binding, fluorescence 635 nm; higher = more signal; note: the record names both GSK3A and GSK3B
[17] = biological target: Epidermal growth factor receptor (Homo sapiens) (UniProt P00533); assay: EGFR binders on small-molecule microarrays, primary screen, biochemical, small-molecule microarray, 635 nm fluorescence (AID 1104); details: EGFR binding, higher = more signal;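 note: score merges 667 nm emission intensity with spot signal to noise over triplicate slides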
Chain of Epidermal growth factor receptor (Homo sapiens) (P00533 whole entry, looked up): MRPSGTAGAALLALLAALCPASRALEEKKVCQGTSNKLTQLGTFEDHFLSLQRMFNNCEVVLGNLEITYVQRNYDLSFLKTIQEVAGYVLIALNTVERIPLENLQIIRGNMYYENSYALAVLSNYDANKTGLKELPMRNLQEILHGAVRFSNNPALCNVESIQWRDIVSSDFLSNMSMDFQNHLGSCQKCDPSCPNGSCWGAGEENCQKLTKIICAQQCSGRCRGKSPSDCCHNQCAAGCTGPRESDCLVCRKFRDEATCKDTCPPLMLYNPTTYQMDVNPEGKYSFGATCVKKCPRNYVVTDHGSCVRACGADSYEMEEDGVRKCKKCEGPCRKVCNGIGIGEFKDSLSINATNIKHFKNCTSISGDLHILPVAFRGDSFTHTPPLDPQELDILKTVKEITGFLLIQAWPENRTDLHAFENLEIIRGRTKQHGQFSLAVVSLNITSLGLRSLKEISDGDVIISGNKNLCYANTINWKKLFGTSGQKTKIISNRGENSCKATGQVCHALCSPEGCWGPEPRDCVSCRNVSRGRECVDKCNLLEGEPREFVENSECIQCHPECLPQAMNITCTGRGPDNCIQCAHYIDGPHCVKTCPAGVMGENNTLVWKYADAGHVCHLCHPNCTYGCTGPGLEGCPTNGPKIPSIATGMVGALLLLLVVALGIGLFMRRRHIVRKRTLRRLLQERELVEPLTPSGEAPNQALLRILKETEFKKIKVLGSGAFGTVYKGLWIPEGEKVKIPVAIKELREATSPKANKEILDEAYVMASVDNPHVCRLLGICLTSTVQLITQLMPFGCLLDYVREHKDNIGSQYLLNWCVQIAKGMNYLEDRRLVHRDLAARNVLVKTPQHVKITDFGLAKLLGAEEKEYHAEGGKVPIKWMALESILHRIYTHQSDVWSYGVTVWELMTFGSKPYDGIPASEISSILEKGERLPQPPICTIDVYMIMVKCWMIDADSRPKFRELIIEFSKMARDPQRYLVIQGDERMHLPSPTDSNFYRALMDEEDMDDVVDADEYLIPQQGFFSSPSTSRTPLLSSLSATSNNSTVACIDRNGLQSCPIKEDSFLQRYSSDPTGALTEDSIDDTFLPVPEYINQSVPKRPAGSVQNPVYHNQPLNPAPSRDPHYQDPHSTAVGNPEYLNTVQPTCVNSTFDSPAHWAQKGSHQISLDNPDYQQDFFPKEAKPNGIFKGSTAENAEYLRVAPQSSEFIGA

[18] = biological target: Follistatin-related protein 3 (Homo sapiens) (UniProt O95633); assay: FSTL3 binders on small-molecule microarrays, primary screen, biochemical, small-molecule microarray, 635 nm fluorescence (AID 1105); details: FSTL3 binding, higher = more signal;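 note: score merges emission near 667 nm and signal to noise per printed spot across three slides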
Chain of Follistatin-related protein 3 (Homo sapiens) (O95633 whole entry, looked up): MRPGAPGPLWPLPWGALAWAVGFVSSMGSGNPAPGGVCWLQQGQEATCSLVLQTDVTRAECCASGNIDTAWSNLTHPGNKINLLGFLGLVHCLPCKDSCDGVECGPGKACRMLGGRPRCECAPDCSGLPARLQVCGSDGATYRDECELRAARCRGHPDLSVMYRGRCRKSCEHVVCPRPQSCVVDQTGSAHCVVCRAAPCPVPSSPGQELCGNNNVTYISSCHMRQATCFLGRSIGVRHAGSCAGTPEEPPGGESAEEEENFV

[19] = biological target: Dickkopf-related protein 1 (Homo sapiens) (UniProt O94907); assay: DKK1 binders on small-molecule microarrays, primary screen, biochemical, small-molecule microarray, 635 nm fluorescence scan (AID 1106); details: DKK1 binding, higher = more signal;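 note: score merges emission near 667 nm with signal to noise over three replicate slides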
Chain of Dickkopf-related protein 1 (Homo sapiens) (O94907 whole entry, looked up): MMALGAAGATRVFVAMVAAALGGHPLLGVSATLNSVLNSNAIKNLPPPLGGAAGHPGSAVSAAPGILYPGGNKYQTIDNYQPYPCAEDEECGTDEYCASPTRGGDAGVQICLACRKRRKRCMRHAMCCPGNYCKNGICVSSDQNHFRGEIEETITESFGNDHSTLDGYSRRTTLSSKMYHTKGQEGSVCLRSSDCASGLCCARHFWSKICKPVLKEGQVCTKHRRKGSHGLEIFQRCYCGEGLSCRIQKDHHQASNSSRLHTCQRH

[20] = test system: Inhibin beta A chain (activin A); assay: INHBA (activin A) binders on microarrays, primary screen, biochemical, small-molecule microarray, 635 nm fluorescence scan (AID 1107); details: small-molecule microarray binding, higher = more signal;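 note: mouse activin A protein probed at 4.33 µg/mL on printed slides; score merges bound-protein fluorescence near 667 nm with spot signal-to-noise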

| SMILES | composite z-score [1] | z-score [2] | z-score [3] | z-score [4] | composite z-score [5] | z-score [6] | composite z-score [7] | composite z-score [8] | composite z-score [9] | composite z-score [10] | composite z-score [11] | composite z-score [12] | composite z-score [13] | z-score [14] | composite z-score [15] | composite z-score [16] | composite z-score [17] | composite z-score [18] | composite z-score [19] | composite z-score [20] |
| --- | --- | --- | --- | --- | --- | --- | --- | --- | --- | --- | --- | --- | --- | --- | --- | --- | --- | --- | --- | --- |
| COC(=O)[C@@]1(Cc2ccccc2)[C@H]2c3cc(C(=O)N4CCCC4)n(CC4CC4)c3C[C@H]2CN1C(=O)c1ccccc1 | 1.21 | 0.0645 (inactive) | 0.513 (inactive) | 0.667 (inactive) | 3.32 | -0.887 (inactive) | 0.508 | 0.294 | 1.05 | 0.776 | 1.23 | 1.48 | 1.16 | -2.08 (inactive) | 0.596 | 1.29 | 0.436 | 1.17 | -0.23 | 1.16 |
| COc1ccc(C#Cc2ccc3c(c2)[C@]2(C(=O)N3)[C@H](c3ccccc3OCCO)N3[C@H](c4ccccc4)[C@H](c4ccccc4)OC(=O)[C@H]3[C@@H]2C(=O)O)cc1 | 1.54 | 3.22 (inactive) | 1.13 (inactive) | 0.629 (inactive) | 3.09 | 0.0706 (inactive) | 0.111 | 1.11 | 1.03 | 0.122 | 1.26 | 0.734 | 0.142 | -2.14 (inactive) | 1.4 | 1.21 | 0.319 | 0.98 | 0.126 | 0.54 |
| C#CCNC(=O)[C@H](Cc1ccccc1)NC(=O)CCC(=O)O | -1.17 | -0.136 (inactive) | 0.396 (inactive) | 0.0017 (inactive) | -0.906 | -0.361 (inactive) | -0.198 | -0.88 | -0.502 | -0.238 | -0.759 | -0.397 | -0.205 | -0.222 (inactive) | -0.688 | -1.14 | -0.659 | -1.22 | -0.447 | 0.735 |
| CC(C)C[C@@H]1NC(=O)[C@H]2C[C@@H](C(=O)NCCCCCCN(C)C)[C@@H](c3ccc(O)cc3)N2C1=O | 1.56 | -0.924 (inactive) | -0.48 (inactive) | -0.734 (inactive) | 3.1 | -0.613 (inactive) | 0.0829 | 0.248 | 1.14 | 0.122 | 1.44 | 0.158 | -0.0008 | 0.561 (inactive) | 1.2 | 1.32 | 0.653 | 1.13 | 1.4 | 1.12 |
| COc1ccc(C(O)C2C=CC3C(=O)N(c4ccccc4)C(=O)C3N2Nc2ccc(C(C)C)cc2)cc1OCc1ccccc1 (stereo not given) | 1.61 | 0.345 (inactive) | 0.309 (inactive) | -0.707 (inactive) | 2.97 | -3.72 (inactive) | 0.308 | 0.112 | 1.03 | 0.339 | 1.5 | 1.17 | 1.27 | -0.00529 (inactive) | 0.889 | 1.27 | 0.207 | 1.29 | -0.213 | 0.521 |
| COc1ccc(C(=O)Nc2ccc(CN3C(=O)[C@@]4(O[C@@H](CCO)[C@H]([Si](C)(C)c5ccc(OC)cc5)[C@H]4C)c4ccccc43)cc2)cc1 | 1.54 | -0.81 (inactive) | -7.92 (inactive) | 0.495 (inactive) | 1.4 | 0.0243 (inactive) | 0.0217 | 1.49 | 1.08 | -0.0774 | 1.32 | 0.381 | 0.47 | -3.19 (inactive) | 0.793 | 1.1 | 0.65 | 1.45 | 1.04 | 1.39 |
| CCOC(=O)[C@H]1C/C=C/C[C@H](C(=O)OCC)C(=O)O[C@H]2[C@@H](OC)O[C@H](CO)[C@@H](OC(=O)Nc3cccc(F)c3)[C@@H]2OC1=O | 1.11 | 1.52 (inactive) | 0.268 (inactive) | 22.2 (active) | 2.94 | -0.168 (inactive) | -0.162 | 0.719 | 1.02 | -0.2 | 1.39 | -0.438 | -0.174 | 0.68 (inactive) | 0.687 | 0.327 | -0.226 | -0.0088 | 0.254 | 0.519 |
| COCCOC(=O)N1C(=O)[C@@]2(c3cc(C#CCCO)ccc31)[C@H](C(=O)N1CCN(c3ncccn3)CC1)[C@H]1C(=O)O[C@H](c3ccccc3)[C@H](c3ccccc3)N1[C@@H]2c1ccccc1OCCO | 1.55 | 0.335 (inactive) | 0.411 (inactive) | 3.34 (inactive) | 2.98 | 1.84 (inactive) | -0.114 | 0.791 | 0.846 | 0.268 | 0.748 | 0.293 | -0.0474 | -0.32 (inactive) | 0.727 | 1.26 | 0.688 | 0.751 | 0.547 | 0.487 |
| CC(C)OC(=O)C=C1C[C@@H](c2ccccc2C(F)(F)F)O[C@@H](c2ccccc2C(F)(F)F)O1 | 0.494 | -0.317 (inactive) | 1.17 (inactive) | 1.38 (inactive) | 0.675 | -0.952 (inactive) | -0.145 | 0.134 | 0.266 | -0.0776 | 0.192 | -0.0017 | 0.0563 | -0.723 (inactive) | 0.417 | 0.163 | 0.337 | 0.332 | 0.25 | 0.266 |
| CN1C(=O)C2C=CC(C(O)C3=C[C@H]4C[C@@H](C3)C4(C)C)N(Nc3ccccc3)C2C1=O (stereo not given in full) | 0.965 | 0.443 (inactive) | 0.192 (inactive) | 1.31 (inactive) | 2.46 | 0.0208 (inactive) | 0.161 | 0.305 | 1.14 | -0.0065 | 0.46 | 0.462 | 0.63 | 0.757 (inactive) | 0.944 | 0.776 | 0.356 | 1.19 | 0.109 | 1.42 |
